Results published in the supplement of paper PMC6555819.

Tests used:
Assay in all cases: PBM binding z-score (relative to random genomic background probes); higher = stronger binding; sequences stand for … in GC…GCGATTGACAGCGTAGAATGAAGG
[1] = test system: FXR:RXRa (NR concentration 270 nM, RXRa partner concentration 90 nM)
Procedure, shortened: (§1)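 Probes were double-stranded and carried 34-nt variable regions with direct-repeat seeds, single-nucleotide variants, half-site ablations and random human genomic background sequences, printed on custom Agilent 4×180K protein-binding microarrays. Arrays were incubated 1 h with ligand-free nuclear receptor dimers in PBS pH 7.4, 2% milk, 0.02% Triton X-100, 1 mM DTT, 0.2 mg/mL BSA and 0.4 mg/ml salmon testes DNA. Antibodies against each partner (one per run) detected binding, and scanned fluorescence was regression-normalized. Binding z-scores use the random background probes as reference.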

[2] = test system: LXRa:RXRa (NR concentration 270 nM, RXRa partner concentration 90 nM)
Procedure, shortened: as §1

[3] = test system: LXRa homodimer (NR concentration 270 nM)
Procedure, shortened: as §1

[4] = test system: LXRb:RXRa (NR concentration 270 nM, RXRa partner concentration 90 nM)
Procedure, shortened: as §1

[5] = test system: LXRb homodimer (NR concentration 270 nM)
Procedure, shortened: as §1

[6] = test system: PPARa:RXRa (NR concentration 270 nM, RXRa partner concentration 90 nM)
Procedure, shortened: as §1

[7] = test system: PPARg:RXRa (NR concentration 180 nM, RXRa partner concentration 90 nM)
Procedure, shortened: as §1

[8] = test system: PPARg:RXRa 270nM:90nM, anti-RXR (NR concentration 270 nM, RXRa partner concentration 90 nM)
Procedure, shortened: as §1

[9] = test system: PPARg:RXRa 30nM:10nM, anti-RXR (NR concentration 30 nM, RXRa partner concentration 10 nM)
Procedure, shortened: as §1

[10] = test system: PPARg:RXRa 90nM:30nM, anti-RXR (NR concentration 90 nM, RXRa partner concentration 30 nM)
Procedure, shortened: as §1

[11] = test system: PPARg:RXRa DBDmut IVT, anti-RXR (DBD mutation: RXRa K156A/R161A, NR concentration 270 nM, RXRa partner concentration 90 nM)
Procedure, shortened: as §1

[12] = test system: PPARg:RXRa IVT, anti-PPARg (NR concentration 270 nM, RXRa partner concentration 90 nM)
Procedure, shortened: as §1

[13] = test system: PPARg DBDmut:RXRa IVT, anti-PPARg (DBD mutation: PPARg1 K132A/R137A, NR concentration 270 nM, RXRa partner concentration 90 nM)
Procedure, shortened: as §1

[14] = test system: PPARg DBDmut IVT, anti-PPARg (DBD mutation: PPARg1 K132A/R137A, NR concentration 270 nM)
Procedure, shortened: as §1

[15] = test system: PPARg homodimer (NR concentration 180 nM)
Procedure, shortened: as §1

[16] = test system: PXR:RXRa (NR concentration 270 nM, RXRa partner concentration 90 nM)
Procedure, shortened: as §1

[17] = test system: PXR homodimer (NR concentration 270 nM)
Procedure, shortened: as §1

[18] = test system: RARa:RXR (NR concentration 270 nM, RXRa partner concentration 90 nM)
Procedure, shortened: as §1

[19] = test system: RARa homodimer (NR concentration 270 nM)
Procedure, shortened: as §1

[20] = test system: RARb:RXRa (NR concentration 270 nM, RXRa partner concentration 90 nM)
Procedure, shortened: as §1

Sequence | PBM binding z-score [1] | PBM binding z-score [2] | PBM binding z-score [3] | PBM binding z-score [4] | PBM binding z-score [5] | PBM binding z-score [6] | PBM binding z-score [7] | PBM binding z-score [8] | PBM binding z-score [9] | PBM binding z-score [10] | PBM binding z-score [11] | PBM binding z-score [12] | PBM binding z-score [13] | PBM binding z-score [14] | PBM binding z-score [15] | PBM binding z-score [16] | PBM binding z-score [17] | PBM binding z-score [18] | PBM binding z-score [19] | PBM binding z-score [20]
CAAACTAGGTCATTGACAGGACAGTGAATAGTAA | 4.7 | 3.38 | 0.946 | 2.29 | 0.688 | 4.71 | 7.82 | 6.85 | 3.97 | 6.16 | 8.37 | 8.3 | 2.39 | 1.76 | 2.3 | 1.73 | 0.252 | 2.35 | 0.262 | 3.75
GCTAGCAGGCCATTTGGGTCGCTCAATGACGGGC | -0.655 | -0.842 | -0.846 | -1.04 | -1.24 | -0.407 | -0.08 | -0.417 | -0.944 | -0.61 | 0.479 | 0.26 | -1.18 | -1.25 | -1.01 | -0.81 | -0.85 | -0.542 | -1.69 | -0.0207
TAATATAGGTAAAGGTGAAAGTCGAACGATATGA | 1.14 | 1.33 | 0.478 | 1.55 | 0.351 | 4.23 | 6.52 | 6.14 | 4.8 | 6.35 | 6.04 | 6.44 | 2.33 | 2.3 | 2.1 | 1.02 | 0.701 | 1.8 | 1.92 | 2.03
CCGACTGGGGCAAAAGTTACCATACTCAGTACGA | -0.402 | -0.339 | -0.126 | -0.0156 | -0.764 | 2.49 | 5.28 | 6.09 | 4.45 | 6.52 | 4.08 | 3.59 | -0.127 | -0.288 | 0.506 | -0.414 | -0.137 | -0.0334 | -0.135 | 0.202
TCTCGGAGGACACGAAAGGTCATAGCTCGACATC | 4.39 | 5.36 | 5.67 | 4.45 | 0.51 | 4.49 | 2.19 | 3.86 | 3.01 | 3.37 | 2.17 | 2.14 | 1.29 | 0.408 | 3.48 | 5.31 | 1.81 | 5.39 | 1.62 | 4.26
TTCCCAAGGTGAAGGTCGTTGATCCCTCTGTAGA | 2.26 | 2.23 | -0.0326 | 1.74 | -0.362 | 2.26 | 0.674 | 1.81 | 0.663 | 1.37 | 0.771 | 2.06 | -0.218 | -0.23 | 1.17 | 1.5 | 0.155 | 1.78 | -0.438 | 2.2
TCTCGGAGGACACGAAAGGTCAGATCTCGACATC | 3.11 | 3.81 | 3.83 | 3.85 | 0.385 | 3.44 | 1.37 | 2.81 | 3.01 | 2.77 | 2.03 | 1.5 | -0.0755 | -0.793 | 2.23 | 3.88 | 0.563 | 3.78 | 0.369 | 4.15
TAGCCTAGCTCATGGGCCAGTATACCACGCGAAC | -0.822 | -0.837 | -0.369 | -0.9 | -0.798 | -0.776 | 0.282 | -0.783 | -0.762 | -1.03 | -1.04 | -0.618 | 0.0751 | -0.524 | -0.407 | -0.739 | -0.677 | -0.584 | -0.475 | -0.413
ATCTCTAGGTAAAGATAGTCCAGTGAATGCAAAT | 0.226 | 0.368 | -0.00685 | -0.0224 | 0.398 | -0.051 | 0.458 | 0.219 | 0.157 | 0.0539 | 2.01 | 1.66 | 1.44 | 0.736 | 0.414 | -0.159 | 0.523 | -0.259 | 0.93 | -0.257
GATACAGGGTCAGCTAAAGGCCAGAGTATGGAAA | 4.35 | 2.74 | -0.339 | 2.43 | -0.758 | 4.67 | 4.07 | 3.58 | 0.882 | 2.24 | 1.25 | 2.78 | 0.576 | -0.417 | 2.2 | 2.68 | -0.205 | 4.25 | 0.412 | 4.26
CGTCAAAGTTCAACTAAGCTAACGTAAAGCACGC | 6.6 | 6.23 | 4.14 | 4.26 | 2.57 | 5.08 | 4.95 | 5.46 | 1.83 | 4.48 | 0.667 | 1.69 | 1.11 | 1.29 | 3.28 | 4.69 | 4.44 | 3.82 | 2.34 | 5.31
GTACCAAGGTGAATTGGTCGTTGATGAGTAGGCG | 0.321 | 0.0311 | -0.495 | -0.18 | -0.792 | 0.557 | 0.383 | 0.173 | -0.286 | -0.112 | 1.6 | 1.85 | 0.108 | 0.076 | -0.163 | -0.436 | -0.573 | -0.15 | -0.635 | 1.17
ACAGACAGGTGGTGAAGGTAACTCAGGCTATCAT | -0.0169 | -0.306 | -0.324 | -0.0742 | -0.476 | -0.288 | 0.473 | -0.194 | -0.095 | -0.321 | -0.597 | 0.0629 | -0.371 | -0.55 | 0.0722 | -0.271 | 0.0248 | -0.15 | 0.517 | -0.142
TCGAGTAGGTTAGTCCGGGCATTCAGCCAACATA | -0.219 | 0.109 | 0.0222 | -0.106 | -1.05 | 0.14 | -0.395 | 0.281 | 0.992 | 0.409 | 1.83 | 1.17 | -0.501 | -0.393 | -0.627 | -0.337 | -0.362 | -0.0826 | -1.14 | 0.232
CCTACTGGGCTATTCAGAGGTCATTGATCATATG | 2.44 | 4.58 | 7.28 | 3.7 | 0.414 | 3.44 | 1.17 | 2.73 | 0.812 | 1.97 | 2.84 | 2.73 | 0.261 | 0.0805 | 2.7 | 4.9 | 2.27 | 4.54 | 0.714 | 2.79
